HCV inh – inhibitors of hepatitis C virus infection; Huh7.5.1 HCVcc-Cre infection, luciferase reporter, 44 h; Potency, µM (highest dose often 41.8 µM), usual class: inhibitors; 340,000 tested, 3.4% active; AID 651820
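Infectious HCV cell culture screen: compound-treated cells (1,000/well, pre-plated 4 h) are infected with HCVcc-Cre at roughly 0.5 moi and grown 44 h. Infection is quantified by luciferase signal after 15 min substrate incubation at room temperature.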
Pf growth 48h – P. falciparum growth inhibition at 48 hours (one generation); P. falciparum luciferase growth in erythrocytes, 48 h; Potency, µM (titrated, usually from 28.7 µM), actives largely listed as inhibitors; 310,000 tested, 5.9% active; AID 504832
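Erythrocytes infected with P. falciparum carrying an integrated firefly luciferase reporter (2% hematocrit, 0.1% parasitemia final) were exposed to compounds in RPMI 1640 with 0.5% Albumax at 37 C, 5% CO2. Growth inhibition was scored as reduced luminescence.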
LASV entry inh – blocks Lassa virus binding to or entry into cells; Lassa virus pseudotype entry inhibition, cell reporter; Potency, µM (doses to about 37.9 µM), usual class: inhibitors; 300,000 tested, 1.2% active; calls by dose curve; tested in HEK293 cells; also: nearly all actives have a fitted effect of over 50% in size
Pf growth 96h – P. falciparum growth inhibition at 96 hour, primary screen for plastid delayed-death inhibitors; P. falciparum luciferase reporter growth, 96 h; Potency, µM (series often up to 28.7 µM), usual class: inhibitors; 320,000 tested, 6.9% active; AID 504834
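Erythrocytes infected with luciferase-expressing P. falciparum were dispensed at 2% hematocrit and 0.05% parasitemia (final), then incubated with compounds 96 hours at 37 C in 5% CO2. Luminescence after detection reagent addition reported growth.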
HCMV antiviral – inhibitors of human cytomegalovirus; 410,000 tested, 4.5% active; AID 1259415; activity change, negative = inhibition, % at 57.5 µM; HFF cells, HCMV-luciferase reporter, 72 h; active compounds read low; in the data active = activity change below about -60%; inconclusive = no clear call, values can overlap the other calls; inactive = above about -39%
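After 16 h attachment at 37C, HFF cells received test compound and HCMV-luciferase (1 PFU/cell); reporter luminescence read 72 h later, data normalized against buffer-only and known inhibitor Salinomycin.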
MARV entry inh – blocks Marburg virus binding to or entry into cells; Marburg virus pseudotyped entry inhibition, cell reporter; Potency, µM (series often up to 37.8 µM), usual class: inhibitors; 300,000 tested, 1.8% active; AID 540276; calls by dose curve; tested in HEK293 cells
Numbers stand for hits. A selection: hits, their analogues and other compounds. The true share with any hit is near 14%. Unless noted, calls follow the shape of the dose curve; as a rule, active = well fitted inhibition curve with a large enough effect; inconclusive = small, poorly fitted or top-dose-only effect, or another doubt; inactive = no such curve, though single readings can be large or run the other way.

Screening Cc1cc(C(=O)Nc2c(C)nn(Cc3ccc(F)cc3)c2C)no1 returned LASV entry inh inactive, HCMV antiviral inactive and MARV entry inh inactive.
CCOc1ccc2c(c1)OC(c1ccc(C)cc1)(C(F)(F)F)NC2=O (stereo not drawn) was read as HCV inh inactive, Pf growth 48h 1.04µM, LASV entry inh inconclusive, Pf growth 96h 3.29µM, HCMV antiviral -83.0 and MARV entry inh inactive.
`CCOC(=O)c1ccc(NS(=O)(=O)c2c(C)nc3sccn3c2=O)cc1` gave HCV inh inactive, Pf growth 48h inactive, Pf growth 96h 10µM and HCMV antiviral inactive.
Screening O=C1NC2C(O)C(O)C(O)C(O)C2c2cc3c(c(O)c21)OCO3 (stereo not drawn) returned HCV inh inconclusive, LASV entry inh 0.14µM, HCMV antiviral -98 and MARV entry inh inconclusive.
For Cc1cc(C[n+]2cc(Cl)ccc2N)c2ncccc2c1 the results were HCV inh inactive, Pf growth 48h 13µM, LASV entry inh inactive, Pf growth 96h inconclusive, HCMV antiviral inactive and MARV entry inh inconclusive.
O=C(CSc1nc2ccccc2s1)Nc1ccc(Cl)c(S(=O)(=O)N2CCOCC2)c1 was read as HCV inh inconclusive, Pf growth 48h inconclusive, LASV entry inh inconclusive, Pf growth 96h 4.7µM, HCMV antiviral inactive and MARV entry inh inconclusive.
`CCOC(=O)c1ccc(NC(=O)COc2ccc(CNC3CCCCC3)cc2OC)cc1` gave HCV inh inconclusive, Pf growth 48h 4.7µM, LASV entry inh inconclusive, Pf growth 96h inactive, HCMV antiviral inactive and MARV entry inh inconclusive.
Screening CCOc1ccc(-n2c(=O)c3c(C)c(C)sc3n(Cc3cc(=O)n4cc(Cl)ccc4n3)c2=O)cc1 returned LASV entry inh inactive, HCMV antiviral inactive and MARV entry inh inactive.
`COc1ccc(C(CNC(=O)c2ccc(-c3ccccc3Cl)o2)N2CCCC2)cc1` (stereo not drawn) gave HCMV antiviral inactive.
`CCCC(=O)Nc1cc(C)c(NC(=O)c2ccncc2)cn1` gave HCV inh inactive, Pf growth 48h inactive, LASV entry inh 2.82µM, HCMV antiviral inactive and MARV entry inh inactive.
For O=C(OC(C(=O)Nc1ccc([N+](=O)[O-])cc1Br)c1ccccc1)c1ccccc1 (stereo not drawn) the results were HCV inh inconclusive, Pf growth 48h inconclusive, LASV entry inh inactive, Pf growth 96h inconclusive, HCMV antiviral inactive and MARV entry inh 3.5µM.
Cc1[nH]c2ccc(C(=O)OC(C)C(=O)NC3CCCCC3C)cc2c1C (stereo not drawn) was read as HCV inh 22.4µM, Pf growth 48h 4.65µM, Pf growth 96h inconclusive and HCMV antiviral inactive.
For CCN(CC(=O)N1CCC(C)CC1)S(=O)(=O)c1ccc(C)cc1 the results were HCV inh inactive, Pf growth 48h inactive, LASV entry inh inactive, Pf growth 96h inactive, HCMV antiviral inactive and MARV entry inh inactive.
`Cc1csc2nc(-c3cccc(NC(=O)c4ccc(S(N)(=O)=O)cc4)c3)cn12` gave LASV entry inh inactive and HCMV antiviral inactive.
`Cc1ccc(Nc2nc(N)nc(CN3CCCCCC3)n2)c(C)c1` gave HCV inh inconclusive, Pf growth 48h inconclusive, LASV entry inh inactive, Pf growth 96h inactive, HCMV antiviral inactive and MARV entry inh inactive.
CCCc1nn2c(=O)cc(COC(=O)c3ccc(NC(=O)COc4ccccc4F)cc3)nc2s1 was read as LASV entry inh inactive and HCMV antiviral inactive.
C[C@H]1Cn2cnc(C(=O)NCC(=O)OC(C)(C)C)c2C(=O)N1 was read as HCMV antiviral inactive.
